Reference: PubChem BioAssay AID1159580 (chemical genetic matrix, 2015)
About 2,000 (36%) of roughly 5,500 compounds were called active. About 18% were inconclusive and are not listed. Cut-off read from the data, not from the text of the source: active = normalized growth mostly below about 0.91 (no sharp cut-off); inconclusive = no clear call, values can overlap the other calls; inactive = mostly above about 0.92. Some of the results follow.

Test: chemical genetic growth profiling, strain panel (AID 1159580);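 note: tested at 20 µM; growth read once vehicle control cultures reached saturation at 30 °C; 1 = growth at the plate median or of vehicle wells; lower values mean less growth of the strain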
Details: growth OD

Measured: normalized growth

Cc1ccnc(NS(=O)(=O)c2ccc(N)cc2)n1
inactive: S. cerevisiae deletion strains, locus YJR075W, strain HOC1, active compounds read low 1.02 | S. cerevisiae deletion strains, locus YKL009W, strain mrt4, active compounds read low 1.01 | S. cerevisiae deletion strains, locus YKL068W, active compounds read low 1 | S. cerevisiae deletion strains, locus YKL085W, strain MDH1 (second series), active compounds read low 1.01 | S. cerevisiae deletion strains, locus YKL085W, strain MDH1, active compounds read low 1.01 | S. cerevisiae deletion strains, locus YKL160W, strain elf1, active compounds read low 1.01 | S. cerevisiae deletion strains, locus YKL190W, strain CNB1, active compounds read low 0.985 | S. cerevisiae deletion strains, locus YKR001C, strain vps1, active compounds read low 1.02 | S. cerevisiae deletion strains, locus YKR026C, strain gcn3, active compounds read low 1.01 | S. cerevisiae deletion strains, locus YKR091W, strain srl3, active compounds read low 0.998 | S. cerevisiae deletion strains, locus YLL001W, strain dnm1, active compounds read low 1.01 | S. cerevisiae deletion strains, locus YLL026W, active compounds read low 1 | S. cerevisiae deletion strains, locus YLL041C, strain sdh2, active compounds read low 1 | S. cerevisiae deletion strains, locus YLR027C, strain aat2, active compounds read low 1 | S. cerevisiae deletion strains, locus YLR039C, strain RIC1, active compounds read low 1.04 | S. cerevisiae deletion strains, locus YLR058C, strain SHM2, active compounds read low 1.02 | S. cerevisiae deletion strains, locus YLR102C, strain apc9, active compounds read low 1.01 | S. cerevisiae deletion strains, locus YLR113W, strain HOG1, active compounds read low 0.984 | S. cerevisiae deletion strains, locus YLR221C, strain rsa3, active compounds read low 0.98 | S. cerevisiae deletion strains, locus YLR258W, strain gsy2, active compounds read low 0.975 | S. cerevisiae deletion strains, locus YLR262C, strain YPT6 (second series), active compounds read low 1.04 | S. cerevisiae deletion strains, locus YLR262C, strain YPT6, active compounds read low 1.05 | S. cerevisiae deletion strains, locus YLR268W, strain sec22, active compounds read low 1.03 | S. cerevisiae deletion strains, locus YLR320W, strain mms22, active compounds read low 0.961 | S. cerevisiae deletion strains, locus YLR330W, strain CHS5, active compounds read low 1.01 | S. cerevisiae deletion strains, locus YLR342W, strain FKS1 (second series), active compounds read low 1 | S. cerevisiae deletion strains, locus YLR342W, strain FKS1, active compounds read low 1.01 | S. cerevisiae deletion strains, locus YLR357W, strain rsc2, active compounds read low 1.04 | S. cerevisiae deletion strains, locus YLR370C, strain arc18, active compounds read low 1 | S. cerevisiae deletion strains, locus YLR371W, strain rom2, active compounds read low 1.01 | S. cerevisiae deletion strains, locus YLR384C, strain iki3, active compounds read low 1.01 | S. cerevisiae deletion strains, locus YLR418C, strain cdc73, active compounds read low 1.07 | S. cerevisiae deletion strains, locus YML016C, strain PPZ1, active compounds read low 1.01 | S. cerevisiae deletion strains, locus YML032C, strain rad52, active compounds read low 1.01 | S. cerevisiae deletion strains, locus YML120C, strain ndi1, active compounds read low 1.02 | S. cerevisiae deletion strains, locus YML124C, strain tub3, active compounds read low 1.01 | S. cerevisiae deletion strains, locus YMR058W, strain fet3, active compounds read low 1 | S. cerevisiae deletion strains, locus YMR078C, strain ctf18, active compounds read low 1.01 | S. cerevisiae deletion strains, locus YMR125W, strain sto1, active compounds read low 0.995 | S. cerevisiae deletion strains, locus YMR129W, active compounds read low 0.998 | S. cerevisiae deletion strains, locus YMR205C, strain PFK2, active compounds read low 1.01 | S. cerevisiae deletion strains, locus YMR223W, strain ubp8, active compounds read low 1 | S. cerevisiae deletion strains, locus YMR231W, strain pep5, active compounds read low 1 | S. cerevisiae deletion strains, locus YMR263W, strain SAP30, active compounds read low 0.996 | S. cerevisiae deletion strains, locus YMR307W, strain GAS1, active compounds read low 1.01 | S. cerevisiae deletion strains, locus YNL067W, strain RPL9B, active compounds read low 1.02 | S. cerevisiae deletion strains, locus YNL071W, strain lat1, active compounds read low 0.987 | S. cerevisiae deletion strains, locus YNL128W, strain TEP1, active compounds read low 1.02 | S. cerevisiae deletion strains, locus YNL153C, strain GIM3, active compounds read low 1.01 | S. cerevisiae deletion strains, locus YNL183C, strain NPR1, active compounds read low 0.972 | S. cerevisiae deletion strains, locus YNL209W, strain ssb2, active compounds read low 0.982 | S. cerevisiae deletion strains, locus YNL233W, strain BNI4, active compounds read low 1.01 | S. cerevisiae deletion strains, locus YNL248C, strain rpa49, active compounds read low 1.01 | S. cerevisiae deletion strains, locus YNL250W, strain rad50, active compounds read low 1.03 | S. cerevisiae deletion strains, locus YNL271C, strain bni1, active compounds read low 1.02 | S. cerevisiae deletion strains, locus YNL298W, strain CLA4, active compounds read low 1.02 | S. cerevisiae deletion strains, locus YNL307C, strain MCK1, active compounds read low 1.02 | S. cerevisiae deletion strains, locus YNL322C, strain KRE1 (second series), active compounds read low 0.998 | S. cerevisiae deletion strains, locus YNL322C, strain KRE1, active compounds read low 1 | S. cerevisiae deletion strains, locus YNR049C, strain mso1, active compounds read low 1.01 | S. cerevisiae deletion strains, locus YNR052C, strain pop2, active compounds read low 1.03 | S. cerevisiae deletion strains, locus YOL006C, strain TOP1, active compounds read low 1.03 | S. cerevisiae deletion strains, locus YOL012C, strain htz1 1.03 | S. cerevisiae deletion strains, locus YOL147C, strain pex11, active compounds read low 1.02 | S. cerevisiae deletion strains, locus YOR001W, strain rrp6, active compounds read low 1.01 | S. cerevisiae deletion strains, locus YOR061W, strain CKA2, active compounds read low 1.01 | S. cerevisiae deletion strains, locus YOR069W, strain VPS5, active compounds read low 1.01 | S. cerevisiae deletion strains, locus YOR070C, strain gyp1, active compounds read low 0.989 | S. cerevisiae deletion strains, locus YOR080W, strain dia2, active compounds read low 1.01 | S. cerevisiae deletion strains, locus YOR083W, strain WHI5, active compounds read low 0.979 | S. cerevisiae deletion strains, locus YOR106W, strain vam3, active compounds read low 0.975 | S. cerevisiae deletion strains, locus YOR136W, strain idh2, active compounds read low 1.01 | S. cerevisiae deletion strains, locus YOR144C, strain elg1, active compounds read low 1.02 | S. cerevisiae deletion strains, locus YOR184W, strain ser1, active compounds read low 1.03 | S. cerevisiae deletion strains, locus YOR231W, strain MKK1, active compounds read low 0.98 | S. cerevisiae deletion strains, locus YOR265W, strain rbl2, active compounds read low 1.01 | S. cerevisiae deletion strains, locus YOR270C, strain vph1, active compounds read low 1.04 | S. cerevisiae deletion strains, locus YOR290C, strain snf2, active compounds read low 0.964 | S. cerevisiae deletion strains, locus YOR316C, strain cot1, active compounds read low 1.01 | S. cerevisiae deletion strains, locus YPL051W, strain arl3, active compounds read low 1.01 | S. cerevisiae deletion strains, locus YPL055C, strain LGE1, active compounds read low 0.988 | S. cerevisiae deletion strains, locus YPL078C, strain atp4, active compounds read low 1.03 | S. cerevisiae deletion strains, locus YPL106C, strain sse1, active compounds read low 0.968 | S. cerevisiae deletion strains, locus YPL240C, strain hsp82, active compounds read low 0.989 | S. cerevisiae deletion strains, locus YPL241C, strain CIN2, active compounds read low 1.01 | S. cerevisiae deletion strains, locus YPL256C, strain CLN2, active compounds read low 0.965 | S. cerevisiae deletion strains, locus YPR119W, strain clb2, active compounds read low 1.01 | S. cerevisiae deletion strains, locus YPR141C, strain kar3, active compounds read low 1.03 | S. cerevisiae deletion strains, locus YPR163C, strain tif3, active compounds read low 1.03 | S. cerevisiae deletion strains, locus YPR167C, strain met16, active compounds read low 1 | S. cerevisiae deletion strains, strain wtn01, active compounds read low 1.02 | S. cerevisiae strains, strain wild type, active compounds read low 0.999
